Common to all, as to test: log2 fold change, soluble protein after heating vs DMSO (PISA); higher = thermal stabilisation; K562 lysate, 10 uM; active = over 0.2 and 3.5 SD of the protein, either way, in both replicates (recomputed)
Compound in test [1]: C1=CC=C(C=C1)[C@H](COC2=CC3=C(C=C2)NC(=O)N3)NC(=O)C4=CC=CN(C4=O)CC5=CC(=C(C=C5)F)F
The method in brief:
(§1)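 Pellets of K562 cells were dounce-homogenised in PBS pH 7.4 with 1 mM MgCl2, and the crude extract was held at 1 mg/mL protein for a 30 min treatment with 10 μM compound. Aliquots were heated for 3 min over 48°C-58°C and pooled before NP-40 was added to 0.5% at 4°C. The supernatant from 21,000xg for 90 min was quantified by TMTpro 16plex LC-MS/MS with channel sums equalised. Values are reported from duplicates as log-two fold change in thermal stability relative to solvent controls.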

Compound in test [2]: CC1=C(SC2=C1C(=N[C@H](C3=NN=C(N32)C)CC(=O)N)C4=CC=C(C=C4)Cl)C
The method in brief: as §1

Compound in test [3]: CC1=C2C(=CC=C1)N=C(N(C2=O)C3=CC=CC=C3C)CN4C=NC5=C(N=CN=C54)N
The method in brief:
as §1

Compound in test [4]: Cc1sc2c(c1C)C(c1ccc(Cl)cc1)=N[C@@H](CC(=O)OC(C)(C)C)c1nnc(C)n1-2
A digest of the protocol: as §1

Compound in test [5]: c1ccc([C@@H]2C[C@H]2NC2CCNCC2)cc1
A digest of the protocol: as §1

Results on 16 targets are retold here after the supplement of paper PMC10849652.

Targets with a hit are over-represented here; the source holds about 8,800 in all. About 0.5% of all pairs of compound and target were hits. A number with no mark means an inactive call.

Sequence of UniProt P22059 (P22059 whole entry, looked up): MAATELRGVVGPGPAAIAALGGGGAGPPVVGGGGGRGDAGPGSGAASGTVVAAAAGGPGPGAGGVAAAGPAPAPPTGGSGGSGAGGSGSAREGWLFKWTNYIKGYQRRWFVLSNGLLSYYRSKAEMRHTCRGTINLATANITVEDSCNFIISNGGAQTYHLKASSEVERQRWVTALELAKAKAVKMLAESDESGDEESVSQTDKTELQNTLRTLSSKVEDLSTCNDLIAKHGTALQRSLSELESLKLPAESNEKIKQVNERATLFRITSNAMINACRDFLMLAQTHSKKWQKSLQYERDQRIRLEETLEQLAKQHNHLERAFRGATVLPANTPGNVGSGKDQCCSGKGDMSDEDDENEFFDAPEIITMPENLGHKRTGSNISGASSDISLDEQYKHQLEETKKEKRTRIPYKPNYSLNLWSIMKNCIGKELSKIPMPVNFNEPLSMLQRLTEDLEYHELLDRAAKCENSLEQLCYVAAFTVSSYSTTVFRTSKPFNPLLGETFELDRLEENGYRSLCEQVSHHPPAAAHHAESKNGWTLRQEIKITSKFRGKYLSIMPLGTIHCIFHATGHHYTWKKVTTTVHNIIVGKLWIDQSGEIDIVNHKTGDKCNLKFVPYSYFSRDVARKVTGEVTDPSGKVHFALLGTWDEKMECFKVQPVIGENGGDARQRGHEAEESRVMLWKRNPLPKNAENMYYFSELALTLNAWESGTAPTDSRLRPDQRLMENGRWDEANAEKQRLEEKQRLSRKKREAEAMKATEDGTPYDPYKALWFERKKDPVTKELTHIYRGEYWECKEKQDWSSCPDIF
Sequence of UniProt Q86UW6 (Q86UW6 whole entry, looked up): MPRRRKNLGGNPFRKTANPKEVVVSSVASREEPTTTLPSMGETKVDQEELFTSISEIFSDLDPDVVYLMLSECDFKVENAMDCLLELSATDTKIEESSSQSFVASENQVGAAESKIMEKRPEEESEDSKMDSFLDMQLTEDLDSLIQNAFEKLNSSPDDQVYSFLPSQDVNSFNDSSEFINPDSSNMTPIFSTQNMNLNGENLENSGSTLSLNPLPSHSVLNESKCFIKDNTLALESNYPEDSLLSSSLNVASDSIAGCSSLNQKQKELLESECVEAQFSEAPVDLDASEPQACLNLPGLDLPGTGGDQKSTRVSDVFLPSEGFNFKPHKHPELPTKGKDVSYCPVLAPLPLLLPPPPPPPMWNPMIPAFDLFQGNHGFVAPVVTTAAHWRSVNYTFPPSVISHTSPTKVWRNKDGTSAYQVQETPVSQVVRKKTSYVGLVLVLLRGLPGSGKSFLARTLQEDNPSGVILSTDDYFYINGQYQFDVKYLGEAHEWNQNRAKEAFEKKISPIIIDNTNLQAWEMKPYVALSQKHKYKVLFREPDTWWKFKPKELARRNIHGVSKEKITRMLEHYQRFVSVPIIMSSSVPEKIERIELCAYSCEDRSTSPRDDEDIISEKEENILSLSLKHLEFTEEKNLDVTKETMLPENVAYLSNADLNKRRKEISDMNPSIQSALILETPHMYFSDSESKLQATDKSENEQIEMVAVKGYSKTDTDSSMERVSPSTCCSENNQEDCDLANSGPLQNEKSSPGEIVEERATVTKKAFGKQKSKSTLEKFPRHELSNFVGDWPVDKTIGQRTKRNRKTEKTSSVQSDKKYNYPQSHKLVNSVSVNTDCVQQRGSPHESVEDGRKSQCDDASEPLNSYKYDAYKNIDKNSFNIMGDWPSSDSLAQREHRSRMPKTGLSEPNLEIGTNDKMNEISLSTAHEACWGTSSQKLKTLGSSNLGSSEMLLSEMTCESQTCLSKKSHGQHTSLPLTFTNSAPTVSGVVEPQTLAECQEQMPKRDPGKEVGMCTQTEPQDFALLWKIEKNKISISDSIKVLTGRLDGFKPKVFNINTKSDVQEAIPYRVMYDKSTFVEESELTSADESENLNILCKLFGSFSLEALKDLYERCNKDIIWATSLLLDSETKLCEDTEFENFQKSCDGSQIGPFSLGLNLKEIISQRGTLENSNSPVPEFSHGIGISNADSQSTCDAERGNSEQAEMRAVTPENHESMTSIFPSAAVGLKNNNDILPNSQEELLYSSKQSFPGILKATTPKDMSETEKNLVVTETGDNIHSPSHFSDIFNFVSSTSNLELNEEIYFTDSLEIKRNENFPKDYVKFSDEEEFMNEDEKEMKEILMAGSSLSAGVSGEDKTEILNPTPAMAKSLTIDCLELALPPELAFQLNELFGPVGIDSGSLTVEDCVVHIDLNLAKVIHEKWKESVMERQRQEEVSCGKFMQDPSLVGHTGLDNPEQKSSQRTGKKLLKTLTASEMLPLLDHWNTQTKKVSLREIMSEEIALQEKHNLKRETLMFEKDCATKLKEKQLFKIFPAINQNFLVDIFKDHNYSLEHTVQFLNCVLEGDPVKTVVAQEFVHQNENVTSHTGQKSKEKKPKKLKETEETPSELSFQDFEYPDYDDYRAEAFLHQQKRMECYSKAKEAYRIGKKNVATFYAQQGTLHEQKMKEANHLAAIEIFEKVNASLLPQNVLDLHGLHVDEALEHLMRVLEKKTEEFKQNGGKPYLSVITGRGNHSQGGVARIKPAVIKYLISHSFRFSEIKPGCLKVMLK
Sequence of UniProt Q96I59 (Q96I59 whole entry, looked up): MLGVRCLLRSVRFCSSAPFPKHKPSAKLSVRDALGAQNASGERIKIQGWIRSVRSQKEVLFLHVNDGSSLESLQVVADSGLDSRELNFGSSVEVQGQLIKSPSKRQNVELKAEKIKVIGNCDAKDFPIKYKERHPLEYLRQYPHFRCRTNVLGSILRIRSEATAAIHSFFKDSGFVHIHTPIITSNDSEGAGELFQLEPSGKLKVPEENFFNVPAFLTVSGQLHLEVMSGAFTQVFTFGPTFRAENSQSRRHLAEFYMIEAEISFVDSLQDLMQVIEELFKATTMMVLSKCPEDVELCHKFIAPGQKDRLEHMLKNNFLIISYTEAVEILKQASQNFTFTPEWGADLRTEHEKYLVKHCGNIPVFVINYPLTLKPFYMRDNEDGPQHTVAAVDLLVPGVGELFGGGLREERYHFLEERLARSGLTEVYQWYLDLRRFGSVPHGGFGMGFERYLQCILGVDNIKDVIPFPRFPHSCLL
Sequence of UniProt P55160 (P55160 whole entry, looked up): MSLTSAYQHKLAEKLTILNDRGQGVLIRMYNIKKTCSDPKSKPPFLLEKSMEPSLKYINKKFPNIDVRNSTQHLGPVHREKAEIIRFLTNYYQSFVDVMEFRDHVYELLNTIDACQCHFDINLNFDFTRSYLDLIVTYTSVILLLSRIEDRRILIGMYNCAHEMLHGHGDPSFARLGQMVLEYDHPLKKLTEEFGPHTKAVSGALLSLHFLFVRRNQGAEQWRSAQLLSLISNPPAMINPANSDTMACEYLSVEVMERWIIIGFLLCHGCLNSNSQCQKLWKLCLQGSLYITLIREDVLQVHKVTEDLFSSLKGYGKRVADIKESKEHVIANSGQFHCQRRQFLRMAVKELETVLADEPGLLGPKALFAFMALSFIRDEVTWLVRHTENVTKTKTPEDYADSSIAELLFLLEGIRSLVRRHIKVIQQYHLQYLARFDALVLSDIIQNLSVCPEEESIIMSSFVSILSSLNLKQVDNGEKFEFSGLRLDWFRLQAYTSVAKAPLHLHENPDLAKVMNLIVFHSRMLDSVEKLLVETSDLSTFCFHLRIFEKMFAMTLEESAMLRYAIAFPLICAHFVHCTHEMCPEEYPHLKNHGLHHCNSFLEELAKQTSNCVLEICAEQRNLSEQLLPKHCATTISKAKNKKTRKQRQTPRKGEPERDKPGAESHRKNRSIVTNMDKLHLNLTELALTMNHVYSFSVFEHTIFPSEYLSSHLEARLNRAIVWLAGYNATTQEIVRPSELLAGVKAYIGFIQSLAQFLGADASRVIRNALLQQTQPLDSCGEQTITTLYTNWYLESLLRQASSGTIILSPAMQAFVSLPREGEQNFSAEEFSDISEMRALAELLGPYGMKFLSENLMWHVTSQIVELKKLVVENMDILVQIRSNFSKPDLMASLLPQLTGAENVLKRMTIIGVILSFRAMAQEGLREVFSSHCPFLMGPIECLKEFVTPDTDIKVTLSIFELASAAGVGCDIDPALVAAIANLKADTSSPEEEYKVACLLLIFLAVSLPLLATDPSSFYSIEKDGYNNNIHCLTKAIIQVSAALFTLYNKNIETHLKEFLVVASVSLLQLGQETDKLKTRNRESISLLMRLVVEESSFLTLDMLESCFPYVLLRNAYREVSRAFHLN
Sequence of UniProt P08651 (P08651 whole entry, looked up): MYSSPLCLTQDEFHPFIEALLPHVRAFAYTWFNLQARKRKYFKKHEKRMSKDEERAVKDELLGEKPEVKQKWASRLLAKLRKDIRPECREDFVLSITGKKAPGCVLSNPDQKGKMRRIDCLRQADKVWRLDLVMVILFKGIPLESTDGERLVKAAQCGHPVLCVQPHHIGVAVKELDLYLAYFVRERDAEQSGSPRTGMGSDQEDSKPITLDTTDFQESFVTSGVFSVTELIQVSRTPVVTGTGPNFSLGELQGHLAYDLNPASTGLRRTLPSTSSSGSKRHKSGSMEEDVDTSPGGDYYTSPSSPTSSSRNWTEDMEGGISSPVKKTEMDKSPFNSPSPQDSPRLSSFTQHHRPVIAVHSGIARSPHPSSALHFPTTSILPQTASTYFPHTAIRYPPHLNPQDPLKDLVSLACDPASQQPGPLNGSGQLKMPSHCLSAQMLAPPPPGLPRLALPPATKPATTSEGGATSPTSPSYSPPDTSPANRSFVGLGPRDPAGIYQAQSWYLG
Sequence of UniProt P15559 (P15559 whole entry, looked up): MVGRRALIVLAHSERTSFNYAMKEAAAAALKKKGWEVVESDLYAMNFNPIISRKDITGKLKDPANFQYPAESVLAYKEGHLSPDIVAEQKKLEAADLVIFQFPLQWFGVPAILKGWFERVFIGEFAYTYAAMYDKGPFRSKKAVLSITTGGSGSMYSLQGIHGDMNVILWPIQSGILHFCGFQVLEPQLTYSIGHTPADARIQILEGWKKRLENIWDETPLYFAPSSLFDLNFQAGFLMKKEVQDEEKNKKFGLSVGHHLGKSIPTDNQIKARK

For NEBL isoform 2 (UniProt O76041), the log2 fold change in test [1] was -0.025; in test [2], -0.102; in test [3], 0.018; in test [4], -0.07; in test [5], -0.094.

As for NARS2 (UniProt Q96I59), the log2 fold change in test [1] was 0.013; in test [2] it was 0.024; in test [3], 0.092; in test [4], 0.053; in test [5] it was -0.05.

As to MTHFD1L (UniProt B7ZM99), the log2 fold change is -0.039 in test [1]; 0.025 in test [2]; 0.06 in test [3]; 0.025 in test [4]; 0.049 in test [5].

As to MT-ND1 (UniProt P03886), the log2 fold change in test [1] was -0.057; in test [2], -0.098; in test [3], -0.055; in test [4], -0.077; in test [5] it was -0.039.

For MRPS18A isoform 2 (UniProt Q9NVS2), the log2 fold change was 0.005 in test [1]; -0.101 in test [2]; 0.054 in test [3]; 0.066 in test [4]; 0.2 in test [5].

Take NF1 (UniProt P21359): the log2 fold change is -0.03 in test [1]; -0.01 in test [2]; 0.03 in test [3]; -0.009 in test [4]; 0.016 in test [5].

Consider NCKAP1L (UniProt P55160), for which the log2 fold change in test [1] is -0.002; in test [2], 0.021; in test [3] it was -0.106; in test [4], -0.061; in test [5], 0.005.

Regarding MRPS12 (UniProt O15235), the log2 fold change in test [1] is 0; in test [2], 0.019; in test [3], 0.053; in test [4] it was 0.039; in test [5] it was 0.026.

Turning to NFIC (UniProt P08651), the log2 fold change in test [1] is 0.023; in test [2], 0.018; in test [3], -0.056; in test [4], 0.052; in test [5], -0.177.

For N4BP2 (UniProt Q86UW6), the log2 fold change in test [1] was 0.024; in test [2], 0.04; in test [3], 0.064; in test [4], -0.022; in test [5], -0.068.

Regarding NQO1 (UniProt P15559), the log2 fold change in test [1] is 0.433 (active); in test [2], 0.025; in test [3] it was 0.223; in test [4], -0.008; in test [5], -0.016.

For NUSAP1 (UniProt Q9BXS6), the log2 fold change in test [1] was 0.039; in test [2], 0.018; in test [3], -0.001; in test [4], 0.026; in test [5] it was -0.223.

Take PARD3 (UniProt Q8TEW0): the log2 fold change is 0.078 in test [1]; 0.063 in test [2]; -0.028 in test [3]; 0.09 in test [4]; -0.024 in test [5].

For the target MYO1D (UniProt O94832), the log2 fold change in test [1] was -0.006; in test [2], 0.002; in test [3] it was 0.015; in test [4], -0.006; in test [5], 0.02.

As for OSBP (UniProt P22059), the log2 fold change in test [1] was 0.007; in test [2] it was 0.048; in test [3] it was 0.036; in test [4], -0.009; in test [5] it was 0.039.

On to NOC2L (UniProt Q9Y3T9), for which the log2 fold change is 0.004 in test [1]; -0.019 in test [2]; 0.009 in test [3]; 0.324 (active) in test [4]; -0.012 in test [5].
